Several values for one entry are separate records, joined by “and”; a condition that tells them apart may be missing. Identical values can stand only once. The panel holds about 83,000 compounds, 20% with a hit somewhere; the sample as a whole holds those more often.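 Assay: single dose, 48 h. Readout: percent growth (0 = no net growth; negative = cell death). Active: <10.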 Activity calls are given as the source filed them.
tested on: UACC-257 melanoma; test: NCI-60 one-dose screen, 48 h (100 = growth as untreated, 0 = no growth, -100 = all killed); settings: 10 µM unless noted

Q: How did the growth turn out when `O=C(Nc1ccc2ccccc2c1)c1cc2ccccc2cc1O` was run?
A: 85.6% (inactive)

Q: `N=C(N)SCc1c2ccccc2c(CSC(=N)N)c2ccccc12` was tested. Which growth did it give?
A: 119% (inactive)

Q: With `NNCCc1ccccc1` as the molecule, how does the growth read?
A: 121% (inactive)

Q: For `Brc1ccc(/C=C(/C2=NCCN2)n2ccc3ccccc32)cc1`, which growth is on record?
A: 78.8% (inactive)

Q: With `C=C(c1ccc(C(=O)O)cc1)c1cc2c(cc1C)C(C)(C)CCC2(C)C` as the molecule, how does the growth read?
A: 94.9% (inactive) and 90.3% (inactive)

Q: `N=C(N)c1ccc(-c2ccc(-c3ccc(Cl)c(Cl)c3)s2)cc1` was tested. Which growth did it give?
A: 96.6% (inactive)

Q: How did the growth turn out when `C=C(CN1CC=CCC1)[C@@H]1CC[C@]2(COC(C)=O)CC[C@]3(C)[C@H](CC[C@@H]4[C@@]5(C)CC[C@H](O)C(C)(C)[C@@H]5CC[C@]43C)[C@@H]12` was run?
A: 99.4% (inactive)

Q: `O=[N+]([O-])c1cc(C(F)(F)F)ccc1Sc1ccc(C(F)(F)F)cc1[N+](=O)[O-]` was tested. Which growth did it give?
A: 76.3% (inactive)

Q: For `CCn1cc(C(=O)NN=C2CCCC2)c(=O)c2ccc(C)nc21`, which growth is on record?
A: 90.1% (inactive)

Q: With `O=C(Nc1ccc(Cl)c(Cl)c1)Nc1ccc(Cl)c(Cl)c1` as the molecule, how does the growth read?
A: -81.9% (active) and 50% (inactive)

Q: With `Cn1c(=O)c2c(nc(Nc3cc(=O)[nH]c(=O)[nH]3)n2Cc2ccccc2)n(C)c1=O` as the molecule, how does the growth read?
A: 47.3% (inactive)

Q: Which growth does the source give for `CCOC(=O)c1c(-c2ccc(OC)cc2)c(C#N)c2c(C#N)c(N)nn2c1N` here?
A: 49.9% (inactive)

Q: `COc1cc(/C=N/NC(=O)CCN2c3ccccc3Sc3ccccc32)cc(OC)c1OC` was tested. Which growth did it give?
A: 92.7% (inactive)

Q: Which growth does the source give for `O/N=C(/c1ccccc1)c1ccc2c3c(cccc13)CC2` here?
A: 83.2% (inactive) and 87.2% (inactive)

Q: Which growth does the source give for `COc1cc(-c2nc3occn3c2-c2ccnc(NCCCNS(=O)(=O)c3ccc(O)cc3)n2)ccc1F` here?
A: 54.4% (inactive)

Q: With `CN(C)c1ccc2nc3ccc(=O)cc-3sc2c1` as the molecule, how does the growth read?
A: -21.8% (active) and 24.8% (inactive)

Q: For `ON=C1CCCCCCCC1`, which growth is on record?
A: 104% (inactive) and 107% (inactive)

Q: With `[Cu+].[NH-][C@H]1C[N-]C(=O)[C@H]([C@H]2CCN=C(N)N2)[N-]C(=O)/C(=C\NC(N)=O)[N-]C(=O)[C@H](CNC(=O)C[C@@H](N)CCCN)[N-]C(=O)[C@H](CO)[N-]C1=O` as the molecule, how does the growth read?
A: 99.8% (inactive)

Q: How did the growth turn out when `CC(C)=CCc1cc(O)c(O)c2oc3cc(O)cc(O)c3c(=O)c12` was run?
A: 98.2% (inactive)

Q: `Cc1ccc(S(=O)(=O)OC[C@@]2(C)CC[C@]3(C)CC[C@]4(C)C(=CC[C@@H]5[C@@]6(C)CCCNC(C)(C)[C@@H]6CC[C@]54C)[C@@H]3C2)cc1` was tested. Which growth did it give?
A: -58.7% (active)

Q: With `COc1cc(C=O)ccc1Oc1ccc([N+](=O)[O-])cc1[N+](=O)[O-]` as the molecule, how does the growth read?
A: 90% (inactive)

Q: Which growth does the source give for `COc1cc2ncnc(Nc3ccc(F)c(Cl)c3)c2cc1OCC(=O)N1CCCCC1` here?
A: 101% (inactive)

Q: How did the growth turn out when `CCN1C(=S)N(CC)C2C1NC(=S)N2/N=C/C=C/c1ccccc1` (stereo not drawn) was run?
A: 41.7% (inactive)

— PubChem BioAssay (NCI)
